Test results published in the OligoGym collection.

The sequences below were run against SLC34A1 (assay: pooled miR-30 sensor sort-seq; sequence = guide strand). Conditions: shRNA.
Also: reference of the scale not given here.

Sequence	sensor-assay potency score (higher = more potent)
TCTCAATGCTGATCACACCAAG	-0.785
TAGAGGACGGCAAACCAGCGGT	-0.623
TTAAAGCAGTCATGCACCGTGG	-0.651
TTGAGCATCTTGACTAGGAGGA	0.961
TTGATGAGCACCACGAAGGCCA	-0.0356
TTCAGGGAGTGCATCCAGCGAG	-0.619
TAGTCATGTGTACACGTGCAGA	-1.32
TCTGTGATGATCTTGAGCAGGT	0.374

What follows are sequences tested against SLC35D2 in the same assay as above. Conditions: shRNA.

Sequence	sensor-assay potency score (higher = more potent)
TAGACTAAAGACATGTCTGTTT	-0.123
TAATAGCTGCACAGAACCGTGG	-0.868
TTAGCTTGGACACATATAGTAT	-0.569
TAGGATAAACACAACATTCTTC	0.0517
TAAACTGAAACAACTGGCCCTT	0.105
TAGCTGCACAGAACCGTGGAGT	-0.729
TACATTTCTTGAGACTGCCATT	-1.38
TTTCTTATCAAAATCAGGGAAG	-0.741
TTAACTAATTTTATTAGACTAA	-1.13
TTACTTGTGCTTGATAATCCAC	-0.229
TATAGTATCATTATGGTGGCTG	0.443
TTGTGCTTGATAATCCACTTAT	-0.388

The sequences below were run against SLC38A11 in the same assay as above. Conditions: shRNA.

Sequence	sensor-assay potency score (higher = more potent)
TTGAGTATTTGTAATAGCCATG	-1.21
TTTTATTGACCAAAGACTGGTA	-0.145
TACAACAATGTGGAAAACCGAT	-0.853
TTAAAGTAGAAAGTTGTGTTGT	0.823
TAATTTTCAAATAAGTCCCCTT	0.231
TTGTGTTGTCTGCTGAACATGA	-0.294
TTGAGTTCTAGAACTATCCCGA	0.433
TCAAGTATCCACATGTAGCAAA	-0.803
TTCTAGAGAACTGTAAACTAAG	-0.917
TAAACCTGTAGAGATGAGGGAG	0.481
TCTGCTGAACATGAGACTCTGA	0.182
TTTATCAATAAAACAAGGGAAA	-1.2

What follows are sequences tested against SLC39A12 in the same assay as above. Conditions: shRNA.

Sequence	sensor-assay potency score (higher = more potent)
TTGTCCCAGACAAACACCCTGG	-0.6
TTTATTACTCATGTTGAGCTTT	-0.0356
TTGCAGTTGATTTTACTCCAAC	-1.11
TGACACAAGATAGCAATCGTAG	-0.876
TGAAGAACAGATCTCTTCCTGA	0.419
TTGTGTTTGAACATGAGTCATT	-0.725
TTTGATACAAGTACTTCTGGTC	0.47
TATTCTGTAAAGTAGTCTGGGG	-0.404
